# High-throughput results from PubChem.
# Most compounds without a hit are left out; they make up all but 3.6% or so of the library.
# AmpC no deterg: AmpC beta-lactamase inhibition without detergent. P00811. AmpC nitrocefin hydrolysis, absorbance 480 nm, 0.0001% Triton. Potency, µM (highest dose often 57.1 µM), without a hit: at the top dose activity change, negative = inhibition, hits mostly inhibitors. 0.52% of 330,000 active. AID 485341;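 also: plate controls were no compound for no effect and no enzyme for full effect; nearly all actives have a fitted effect of over 20% in size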
# Target sequence (P00811 whole entry, looked up): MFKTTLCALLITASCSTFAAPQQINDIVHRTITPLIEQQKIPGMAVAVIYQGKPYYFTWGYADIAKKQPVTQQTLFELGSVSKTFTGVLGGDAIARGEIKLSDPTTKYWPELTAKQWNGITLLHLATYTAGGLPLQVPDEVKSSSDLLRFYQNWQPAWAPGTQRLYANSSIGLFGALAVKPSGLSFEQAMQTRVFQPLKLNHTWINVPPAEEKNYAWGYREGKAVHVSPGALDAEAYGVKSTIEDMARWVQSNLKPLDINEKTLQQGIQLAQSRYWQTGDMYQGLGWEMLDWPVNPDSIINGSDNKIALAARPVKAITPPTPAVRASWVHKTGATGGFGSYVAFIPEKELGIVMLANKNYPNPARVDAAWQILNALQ
#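 AmpC (5.3 nM in the dispensed reagent) in 20 mM phosphate pH 7.0 with 0.01% (detergent screen) or 0.0001% Triton X-100 was preincubated with compounds for 15 min at room temperature. Nitrocefin was then added from an 800 uM solution, and hydrolysis was followed at 480 nm.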
# AmpC detergent: blocks E. coli AmpC beta-lactamase in detergent assay. 0.041% of 370,000 active. AmpC hydrolysis of nitrocefin, absorbance 480 nm, 0.01% Triton. AID 485294. Potency, µM (doses to about 114 µM), without a hit: top-dose activity change, negative = inhibition, usual class: inhibitors;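 also: 0% = no-compound wells and -100% = no-enzyme wells; nearly all actives have a fitted effect of over 25% in size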
#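 20 mM phosphate pH 7.0 + 0.01% (detergent screen) or 0.0001% Triton X-100; 5.3 nM AmpC reagent; cpd preinc 15 min RT; nitrocefin (800 uM stock) to start; A480 q20 s × 4 min; Activity was normalised to no-enzyme and no-compound control wells.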
# Giardia FBPA inh: Giardia lamblia aldolase inhibition | Potency, µM (titrated, usually from 59.6 µM), for the others: at the highest dose activity, negative = inhibition, usual class: inhibitors | 0.71% of 290,000 active | purified Giardia FBPA | A8B2U2; also: nearly all actives have a fitted effect of over 55% in size
# Target sequence (A8B2U2 whole entry, looked up): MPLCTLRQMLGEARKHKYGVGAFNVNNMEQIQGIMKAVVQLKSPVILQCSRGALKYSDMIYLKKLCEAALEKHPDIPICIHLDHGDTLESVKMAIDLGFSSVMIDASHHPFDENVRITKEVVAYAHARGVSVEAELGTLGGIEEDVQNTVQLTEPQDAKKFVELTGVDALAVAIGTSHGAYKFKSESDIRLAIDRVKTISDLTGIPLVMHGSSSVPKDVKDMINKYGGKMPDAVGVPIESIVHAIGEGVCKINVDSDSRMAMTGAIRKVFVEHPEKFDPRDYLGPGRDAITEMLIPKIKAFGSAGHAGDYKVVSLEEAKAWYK
#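 Giardia FBPA (40 nM reagent) was preincubated 10 min at RT with compound (up to 57.5 uM final), then substrate plus GAPDH/TPI/NAD/arsenate coupling system with diaphorase/resazurin was added; resorufin fluorescence (525/598 nm) was read after 20 min.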
# Sm TGR inh: blocks Schistosoma mansoni thioredoxin glutathione reductase | Q962Y6 | purified TGR, DTNB reduction, TNB absorbance 405 nm | Potency, µM (series often up to 114 µM), inactives show at the highest dose activity change, negative = inhibition, most hits filed as inhibitors | 3% of 360,000 active; also: nearly all actives have a fitted effect of over 60% in size
#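 First, TGR (20 nM dispensed) and NADPH were mixed with compound. Second, a 15 min room-temperature incubation followed. Third, further NADPH and then DTNB were added to start the reaction. Finally, TNB absorbance was monitored kinetically.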
# Active calls of the source: *; u = inconclusive; x = not tested or not shown; ! = a repeat was not active; [ ] = dose if it differs, or a comment. Calls follow the shape of the dose curve; as a rule, active = well fitted curve in the direction sought with a large enough effect; inconclusive = small, poorly fitted or top-dose-only effect, or another doubt; inactive = no such curve, though single readings can be large; an effect the other way counts as inactive or inconclusive. Unless noted, % is scaled to controls: 0 for no effect and ±100 for the full control effect; potency is read from the fitted curve at half-maximal effect.
SMILES,AmpC no deterg,AmpC detergent,Giardia FBPA inh,Sm TGR inh
O=C(Nc1nc(-c2ccco2)c(-c2ccco2)s1)C1CCC1,31.6µM*,u,-15.8%,u
Cc1c(CCOC(=O)c2ccc(N3CCOCC3)c([N+](=O)[O-])c2)sc[n+]1CC#N,14.9%,1.5%,-11.1%,0.891µM*
CCCc1cc(C(=O)Nc2cccc(Cl)c2C)no1,-20.3%,u,10.0%,1.4%
O=[N+]([O-])c1ccc(-n2nnnc2-c2ccccc2)c([N+](=O)[O-])c1,-7.2%,-8.2%,u,17.8µM*
Cn1c(SCc2ccccc2)nnc1-c1c[nH]c2ccccc12,25.1µM*,u,4.9%,-0.2%
Cc1cc(NS(=O)(=O)c2ccc(NC(=O)c3cnc4sccn4c3=O)cc2)nc(C)n1,-32.1%,1.8%,3.0%,1.0%
CCOC(=O)C1CCCN(C2CC(=O)N(c3ccc(C)cc3)C2=O)C1 (configuration not stated),-1.1%,1.8%,2.5%,u
Cc1ccc(Cn2ccsc2=NC(=O)CCl)cc1,-1.3%,6.2%,4.1%,14.1µM*
COCCn1c(C)cc(O)c(C(c2ccccc2OC)N2CCCCC2)c1=O (configuration not stated),x,7.1%,x,10µM*
COc1ccc(S(=O)(=O)NCC(c2ccco2)S(=O)(=O)c2cccs2)cc1F (configuration not stated),x,-1.6%,x,0.1µM*
CCC(=O)N1c2ccccc2C(C)(c2ccccc2)CC1(C)C (configuration not stated),x,-1.5%,x,2.2%
Nc1nnc(SCC(=O)c2ccco2)s1,-19.4%,-6.4%,-7.4%,-10.4%
Cc1ccccc1CNC(=O)C(=O)Nc1nccs1,-9.1%,-1.9%,-8.0%,2.2%
Cc1ccc2ccc(C(Nc3ccccn3)c3ccccc3)c(O)c2n1 (configuration not stated),-21.7%,u,-23.3%,2.82µM*
CCOC(=O)C1CCN(C(=O)Cn2nc(C)n3cccc3c2=O)CC1,-15.4%,0.5%,x,0.0%
CC(=O)Nc1ccc2c(c1)C(=O)c1ccccc1C2=O,-21.6%,-10.7%,-4.3%,3.7%
CCCN1C(=O)/C(=C/c2ccc(N3CCOCC3)cc2)NC1=S,-10.9%,-1.6%,-9.2%,5.3%
CC(C)(C)c1ccc(COn2c(=O)c(-c3ccco3)[n+]([O-])c3ccccc32)cc1,-30.8%,2.5%,-28.5%,17.8µM*
Clc1ccccc1OCc1nnc(-c2ccccc2Br)o1,-23.1%,-7.9%,5.0%,5.8%
Cc1ccc(S(=O)(=O)N(C(=O)c2ccncc2)c2ccc(OC(=O)c3ccncc3)c3ccccc23)cc1,114.4%,u,-23.2%,20µM*
CC(=O)Nc1ccc(S(=O)(=O)NCCc2csc3nc(-c4cccc(C)c4)nn23)cc1,x,-4.9%,x,0.3%
S=C(NCc1ccc(Cl)cc1)Nc1ccccc1,3.4%,u,-4.4%,u
CC(=O)/C=C/c1ccccc1,5.0%,x,x,x
OCCN(CCO)c1ccc(C(c2ccccc2Cl)c2ccc(N(CCO)CCO)cc2Cl)c(Cl)c1,194.3%,-7.9%,-13.9%,-1.6%
COc1ccccc1C(CCNS(=O)(=O)c1ccc(C)cc1)c1ccco1 (configuration not stated),-31.3%,-10.7%,-8.6%,-20.4%
SMILES,AmpC no deterg,AmpC detergent,Giardia FBPA inh,Sm TGR inh
C=CCNC(=S)Nc1cccc([N+](=O)[O-])c1,13.0%,1.9%,u,31.6µM*
C#CCNC(=O)C1=C[C@@H](C2CCCCC2)[C@H](CCCO)[C@@H](OCC)O1,97.7%,12.0%,-0.2%,39.8µM*
O=C(/C=C/c1ccccc1)/C=C/c1ccccc1,-41.4%,-0.3%,-6.0%,25.1µM*
COCCn1nnnc1C(c1cc2ccc(OC)cc2[nH]c1=O)N1CCN(C2CCCCC2)CC1 (configuration not stated),61.5%,9.2%,-6.8%,5.0%
CCOC(=O)c1[nH]c2c(c1C)C(=O)CC(c1ccco1)C2 (configuration not stated),-29.7%,u,0.5%,39.8µM*
COc1ccc(-c2[nH]c(-c3ccccc3)nc2SCC(=O)Nc2ccc3c(c2)OCO3)cc1,x,-7.8%,x,u
CN(C)C(=O)CCc1ccc2c3c([nH]c2c1)[C@]1(C)[C@@H](C(=O)N2CCCCC2)C[C@H](CC(=O)NCCCn2ccnc2)C(=O)N1CC3,37.0%,x,x,x
Cc1ccc(N(Cc2cc3ccccc3[nH]c2=O)C(=O)c2ccco2)c(C)c1,-39.8%,-9.0%,8.8%,-14.6%
CC(=O)c1ccc(OCC(=O)N(C)CC(=O)Nc2ccc(N3CCOCC3)cc2)cc1,-9.6%,5.2%,x,10.7%
COc1ccc(OC)c(C2C(C(=O)c3ccc(C)o3)=C(O)C(=O)N2CCN2CCOCC2)c1 (configuration not stated),13.2%,-0.7%,x,u
CN(C(=O)COC(=O)c1ccc(Br)c([N+](=O)[O-])c1)c1c(N)n(Cc2ccccc2)c(=O)[nH]c1=O,0.8%,-13.1%,x,-18.0%
CC(=O)N1CCc2cc(S(=O)(=O)C(C)CC(=O)Nc3ccc(Br)c(C)c3)ccc21 (configuration not stated),x,22.2%,x,-0.1%
S=c1[nH]c2cc3ccccc3cc2[nH]1,-24.6%,-3.9%,-8.6%,8.91µM*!
COCCN(C(=O)Cc1cccs1)C(C(=O)NC1CCCC1)c1cc(OC)c(OC)c(OC)c1 (configuration not stated),-27.6%,0.2%,-5.7%,8.8%
CN1Cc2cccnc2N(C)Cc2cc(Cl)ccc21,-11.7%,-12.7%,-8.5%,6.6%
O=C(CSc1nc2ncccc2o1)Nc1cccc(C(F)(F)F)c1,x,16.1%,x,u
Cc1cc(Cl)ccc1NC(=O)CCN1C(=O)NC(C)(C)C1=O,-6.3%,7.6%,x,-18.4%
CCN(CC)CCNC(=O)c1ccc2nc(CCc3ccccc3)oc2c1,x,2.7%,x,0.4%
S=C(NCCCn1ccnc1)Nc1ccc(Cl)cc1Cl,-10.1%[2.29 µM],-5.5%,4.3%,31.6µM*
O=C(O)C1C2C=CC(O2)C1C(=O)Nc1ccccc1C(F)(F)F (configuration not stated),-16.8%,-11.8%,0.5%,8.91µM*
O=[N+]([O-])c1ccc(Cl)c(C2Nc3cccc4cccc(c34)N2)c1,-40.1%,-0.4%,u,-26.3%
O=C(c1ccc(CS(=O)(=O)c2ccccc2)o1)N1CCN(c2ncccn2)CC1,-2.5%,-7.4%,3.4%,28.2µM*
Cc1ccc(C(=O)NNC(=O)c2ccccc2O)cc1S(=O)(=O)N1CCCCC1,8.91µM*,u,x,2.6%
CCCS(=O)(=O)c1nc(S(=O)(=O)c2ccc(C)cc2)c(NC(C)c2ccccc2)s1 (configuration not stated),x,-1.2%,x,5.01µM*
COc1cccc(C(=O)N(Cc2ccco2)c2c(N)n(Cc3ccccc3)c(=O)[nH]c2=O)c1,-12.2%,-3.8%,x,44.7µM*
O=C(COC(=O)C1=COCCO1)Nc1ncc(Cl)cc1Cl,-14.9%,u,x,-0.8%
CCc1nnc2c(Nc3cccc(F)c3)nc3ccc(C(=O)c4ccccc4)cc3n12,x,19.9%,x,6.8%
O=C(C1CCC1)N1CCN(S(=O)(=O)c2ccc(Br)cc2Cl)CC1,28.5%,u,x,-10.0%
